Reference: PubChem BioAssay AID623994 (NMMLSC, 2012)
Measured potencies and affinities stand elsewhere. Activity calls are given as the source filed them.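 The calls were made as follows: active = compounds whose fitted concentration for half the maximal dye retention is below 100 µM; inactive = the rest.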

What follows are compounds tested against Multidrug resistance protein CDR2 (Candida albicans (strain SC5314 / ATCC MYA-2876)) (UniProt P78595) (assay: blockers of Nile Red efflux by Candida CDR2 – S. cerevisiae AD1-8u, singleplex, Cherry Pick2 set, dose response (AID 623994)). Conditions: S. cerevisiae AD1-8u expressing CaCDR2, Nile Red efflux; series mostly up to 100 µM.
Sequence of Multidrug resistance protein CDR2 (Candida albicans (strain SC5314 / ATCC MYA-2876)) (P78595 whole entry, looked up): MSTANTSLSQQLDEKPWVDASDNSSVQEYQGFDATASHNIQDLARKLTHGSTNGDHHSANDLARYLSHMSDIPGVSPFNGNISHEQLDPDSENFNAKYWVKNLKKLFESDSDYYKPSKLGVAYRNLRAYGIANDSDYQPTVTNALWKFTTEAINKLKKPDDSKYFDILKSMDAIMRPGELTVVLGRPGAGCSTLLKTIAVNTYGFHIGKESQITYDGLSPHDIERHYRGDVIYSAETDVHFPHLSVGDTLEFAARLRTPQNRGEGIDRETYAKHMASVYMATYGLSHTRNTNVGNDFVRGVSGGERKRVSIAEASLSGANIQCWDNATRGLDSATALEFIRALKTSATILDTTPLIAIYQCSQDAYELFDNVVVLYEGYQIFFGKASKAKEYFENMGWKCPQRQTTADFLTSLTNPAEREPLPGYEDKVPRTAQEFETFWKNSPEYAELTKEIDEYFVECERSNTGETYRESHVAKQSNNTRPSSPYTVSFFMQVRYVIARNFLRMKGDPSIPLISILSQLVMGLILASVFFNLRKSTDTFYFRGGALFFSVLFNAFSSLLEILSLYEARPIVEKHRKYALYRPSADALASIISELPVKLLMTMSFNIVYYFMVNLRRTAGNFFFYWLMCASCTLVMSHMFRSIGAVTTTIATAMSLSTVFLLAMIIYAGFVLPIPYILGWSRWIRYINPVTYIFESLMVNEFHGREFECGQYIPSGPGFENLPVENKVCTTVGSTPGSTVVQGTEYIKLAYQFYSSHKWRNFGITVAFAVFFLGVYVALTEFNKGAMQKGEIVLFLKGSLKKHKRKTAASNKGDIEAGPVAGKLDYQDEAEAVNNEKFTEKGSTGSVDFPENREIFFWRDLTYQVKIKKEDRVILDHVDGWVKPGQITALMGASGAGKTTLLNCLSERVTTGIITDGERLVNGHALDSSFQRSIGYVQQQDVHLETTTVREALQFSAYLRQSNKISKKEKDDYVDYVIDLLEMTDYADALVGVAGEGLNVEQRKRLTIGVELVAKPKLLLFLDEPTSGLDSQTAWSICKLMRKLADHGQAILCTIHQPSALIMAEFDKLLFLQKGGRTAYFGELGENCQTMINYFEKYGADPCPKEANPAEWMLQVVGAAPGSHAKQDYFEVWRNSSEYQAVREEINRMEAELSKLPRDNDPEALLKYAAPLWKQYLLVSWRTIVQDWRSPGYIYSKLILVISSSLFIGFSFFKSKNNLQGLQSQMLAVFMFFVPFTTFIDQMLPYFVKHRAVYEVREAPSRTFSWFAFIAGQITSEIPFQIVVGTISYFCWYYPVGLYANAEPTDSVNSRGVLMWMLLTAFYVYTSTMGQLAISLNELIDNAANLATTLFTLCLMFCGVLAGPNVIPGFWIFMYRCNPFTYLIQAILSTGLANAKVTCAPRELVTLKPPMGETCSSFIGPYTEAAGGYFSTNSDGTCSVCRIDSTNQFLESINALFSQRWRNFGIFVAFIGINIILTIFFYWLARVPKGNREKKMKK

outcome, inactive:
CC(C)C(=O)N1CCC2(CC1)Oc1ccc(Cl)cc1C(=O)C21CC(c2ccc(Cl)cc2)=NO1 (centres undefined)
NS(=O)(=O)c1ccc(N2N=C(c3ccccc3)CC2c2ccc(Br)cc2)cc1 (centres undefined)
COc1cc(OC)c2ccc(=O)oc2c1C(CCN1CCCC1)c1ccc(N(C)C)cc1 (centres undefined)
CC(C)C(=O)N1CCC2(CC1)Oc1ccc(F)cc1C(=O)C21CC(c2ccccc2)=NO1 (centres undefined)
O=C(CSc1nnc(Cc2cccs2)n1Cc1ccco1)Nc1ccc(Br)cc1
CCCCNC(=O)C1CCC(CNc2nc(=S)[nH]c3ccccc23)CC1 (centres undefined)
CC(C)C(=O)N1CCN(c2ccccc2NC(=O)c2ccc3c(c2)OCCO3)CC1
Cc1noc(C)c1C(=O)N1CCC2(CC1)Oc1ccc(F)cc1C(=O)C21CC(c2ccc(Cl)cc2)=NO1 (centres undefined)
NC1=NC[C@H](Cc2ccc(O)cc2)N1CCc1cc(C(F)(F)F)cc(C(F)(F)F)c1
O=C(C1CCCN(c2ncnc3c2nc2n3CCCCC2)C1)N1CCN(c2ccccc2)CC1 (centres undefined)
O=C(CSc1nnc(Cc2cccs2)n1Cc1ccco1)Nc1cccc(Cl)c1
COc1ccc(C(=O)NC2CC(C)(C)Cc3c2cnn3-c2ccccc2)c(OC)c1 (centres undefined)
Cc1cc(C(=O)NC2CC(C)(C)Cc3c2cnn3-c2ccc(F)cc2)no1 (centres undefined)
Cc1ccc(CNC(=O)C2CCC(CNc3nc(=S)[nH]c4ccccc34)CC2)cc1 (centres undefined)
